Most compounds without a hit are left out; they make up all but 7.4% or so of the library.
NPC1 prom act: activates the NPC1 promoter; Huh7 NPC1 promoter luciferase reporter, 24 h; Potency, µM (doses to about 9.22 µM), inactives show at the highest dose activation, hits mostly activators; 320,000 compounds, 2.4% hits; also: % of control where 0% means no effect; nearly all actives have a fitted effect of over 60% in size
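Compounds in DMSO were transferred onto Huh7 NPC1-luciferase reporter cells pre-incubated 2 h; after 24 h at 37 °C, Amplite reagent was dispensed and luminescence recorded 10 min later.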
ELG1 genotoxic: genotoxicity induction in ELG1-luciferase HEK293T cells; HEK293T ELG1-luciferase reporter, luminescence, 16 h; Potency, µM (titrated, usually from 46 µM), inactives show top-dose activity change, positive = activation, usual class: activators; 330,000 compounds, 1.3% hits; AID 504466; also: % of control where 0% means no effect; nearly all actives have a fitted effect of over 60% in size
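Genotoxicity was scored as increased ELG1-luciferase reporter signal, measured by ONE-Glo luminescence (30 min, room temperature). Compound or vehicle exposure of the HEK293T reporter cells lasted 16 hr at 37°C.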
Rab9 prom act: activators of Rab9 promoter | Huh7 Rab9 promoter-luciferase reporter, luminescence, 24 h | Potency, µM (top dose mostly 9.22 µM), for inactives: top-dose activation, negative = inhibition, most hits filed as activators | 320,000 compounds, 2.8% hits; also: % of control where 0% means no effect; nearly all actives have a fitted effect of over 60% in size
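Cells were plated at 1500 per well in reduced-serum medium with 10% FBS and left 2 h. Compound in DMSO was then added for 24 h at 37 °C. Reporter signal was read by luminescence after 10 min with luciferase detection reagent.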
SMN2 splice enh: enhancers of SMN2 splice variant expression. Potency, µM (highest dose often 46.1 µM), without a hit: at the top dose activity change, positive = activation, usual class: activators. 210,000 compounds, 2.8% hits. HEK293 SMN2-luciferase splicing reporter, luminescence, 30-36 h; also: % of control where 0% means no effect; nearly all actives have a fitted effect of over 55% in size
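qHTS luciferase splicing reporter: luminescence rises when SMN2 exon 7 is included in transfected HEK293 cells. Compound exposure lasted 30-36 h at 37C, with 4.5 mM final sodium butyrate as control, followed by a ONE-Glo read.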
FLuc counter: firefly luciferase modulation, counter-screen for miR-21 project; P08659; purified FLuc, Km substrates, luminescence inhibition; Potency, µM (series often up to 57.5 µM), inactives show at the highest dose activity change, negative = inhibition, usual class: inhibitors; 360,000 compounds, 6.9% hits;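 also: plate controls were vehicle for no effect and reference inhibitor for full effect; nearly all actives have a fitted effect of over 55% in size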
Target sequence (P08659 whole entry, looked up): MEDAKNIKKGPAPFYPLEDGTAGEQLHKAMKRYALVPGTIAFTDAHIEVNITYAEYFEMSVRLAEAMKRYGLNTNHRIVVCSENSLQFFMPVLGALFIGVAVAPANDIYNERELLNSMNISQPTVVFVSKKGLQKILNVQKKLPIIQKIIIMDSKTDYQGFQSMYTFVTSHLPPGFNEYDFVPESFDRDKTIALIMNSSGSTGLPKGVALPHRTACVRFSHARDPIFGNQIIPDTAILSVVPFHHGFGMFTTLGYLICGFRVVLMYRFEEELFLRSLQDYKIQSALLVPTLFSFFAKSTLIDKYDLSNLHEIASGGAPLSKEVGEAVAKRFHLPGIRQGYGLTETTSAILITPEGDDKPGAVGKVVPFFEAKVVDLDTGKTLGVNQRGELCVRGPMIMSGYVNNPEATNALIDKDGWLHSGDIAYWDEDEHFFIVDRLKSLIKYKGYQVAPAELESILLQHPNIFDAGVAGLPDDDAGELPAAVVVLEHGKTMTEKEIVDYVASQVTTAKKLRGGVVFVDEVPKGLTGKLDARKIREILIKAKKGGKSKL
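Purified P. pyralis luciferase, 10 nM final, with Km-level 10 uM D-luciferin and 10 uM ATP in 50 mM Tris acetate pH 7.5, 10 mM Mg acetate, 0.01% Tween-20, 0.05% BSA; 6-point qHTS titration about 60 µM downward; luminescence read.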
* = called active by the depositor; ? = inconclusive; / = no result given; [ ] = dose if it differs, or a comment. Calls follow the shape of the dose curve; as a rule, active = well fitted curve in the direction sought with a large enough effect; inconclusive = small, poorly fitted or top-dose-only effect, or another doubt; inactive = no such curve, though single readings can be large; an effect the other way counts as inactive or inconclusive. Potency is read from the fitted curve at half-maximal effect.

SMILES | NPC1 prom act | ELG1 genotoxic | Rab9 prom act | SMN2 splice enh | FLuc counter
COC(=O)c1ccc(N2C(=O)CC(SCCN)C2=O)cc1 (centres undefined) | ? | 12µM* | ? | 11µM* | ?
Cc1ccc(S(=O)(=O)N2CCC(C(=O)Nc3cc(C(F)(F)F)ccc3N3CCOCC3)CC2)cc1C | -3% | -1% | 1% | / | 2%
O=C(COC(=O)c1ccccc1Br)NC1CCCC1 | 29% | ? | 21% | / | 17µM*
CC(=O)c1cccc(NC(=O)c2cc(-c3ccco3)on2)c1 | -3% | ? | 3% | / | 2.4µM*
CCOC(=O)c1cnc(-c2ccccc2)nc1N(C)C | -4% | 11µM* | -3% | 4.5µM* | 15µM*
COc1ccc2c(c1)c1c(c(=O)n(Cc3ccccc3)c(=O)n1Cc1ccccc1Cl)n2C | / | / | / | / | -1%
C=CC[C@@H](CC(=O)N(CCO)Cc1ccccc1)C(=O)N[C@H](COC(=O)[C@H](CC=C)CC(=O)OC(C)(C)C)Cc1c[nH]c2ccccc12 | / | -15% | / | / | /
O=C(NC1=NCCS1)c1cccc(OC(F)F)c1 | 2.2µM* | 5.8µM* | 1.3µM* | 11µM* | 12µM*
Cc1ccc(OCC(=O)Nc2ccc(Cl)cc2)c([N+](=O)[O-])n1 | 2.8µM* | ? | ? | / | /
CC(C)(C)c1csc(NC(=O)c2cccnc2)n1 | -2% | -2% | 0% | / | ?
C/C(Cn1nnc([N+](=O)[O-])n1)=N\NC(=O)c1ccccc1O | -1% | -12% | -4% | / | 11µM*
O=C(NNC(=O)c1ccccc1Cl)c1ccc(-n2cncn2)c([N+](=O)[O-])c1 | -8% | 1% | -10% | / | 4%
O=C(Nc1ccc2ccccc2n1)c1ccccc1 | 2.2µM* | ? | 0.89µM* | / | 2.4µM*
O=C(COC(=O)c1ccc2ccccc2n1)NCc1ccccc1 | -8% | -2% | 0% | 25% | -12%
CC(C)N(Cc1ccccc1)C(=O)c1nc(-c2ccc(Cl)cc2)n2c1CCCCC2 | / | / | / | / | -14%
CC(=O)c1sc(N/N=C2\CC3CC2C(C)C3(C)C)nc1C (centres undefined) | ? | ? | ? | / | 13µM*
CCN(CC)S(=O)(=O)c1ccc(NC(=O)COc2c(OC)cccc2OC)cc1 | -4% | -16% | -9% | -13% | 1%
CCOc1ccc(C(=O)C(C)OC(=O)C2CCN(c3ccc(C(F)(F)F)cn3)CC2)cc1 (centres undefined) | -1% | 18µM* | -1% | / | -1%
COCCCNC(=O)CSc1nc(-c2cccc(F)c2)[nH]c1-c1ccccc1 | / | / | / | -11% | -8%
c1ccc(-c2noc(-c3cccnc3)n2)cc1 | / | / | / | ? | 9.5µM*
CCN(CC)c1ccc(N=Nc2ncn[nH]2)cc1 | 2.8µM* | ? | 2.8µM* | 13µM* | 12µM*
Oc1c(C(c2ccc(Cl)cc2)N2CCOCC2)sc2nc(-c3ccco3)nn12 (centres undefined) | / | / | / | / | -19%
O=[N+]([O-])c1cccn2cc(-c3ccc(Br)cc3)nc12 | ? | ? | 2.8µM* | / | ?
O=C(Cc1ccccc1)NCc1ccc2c(c1)OCO2 | 2.8µM* | 15µM* | ? | 11% | 7.6µM*
O=C1CCC2S/C(=C/Nc3ccc(C(F)(F)F)cc3)C(=O)N12 (centres undefined) | -30% | -13% | -38% | -80% | 15µM*
SMILES | NPC1 prom act | ELG1 genotoxic | Rab9 prom act | SMN2 splice enh | FLuc counter
O=C(NCCN1CCOCC1)c1sc2cc(Cl)ccc2c1Cl | 1% | 16% | 0% | / | -16%
Cc1ccc(C(=O)N/N=C\c2ccc(OC(=O)c3cccs3)cc2)cn1 | 4% | 5% | 0% | 11% | -2%
Cc1cc(C(=O)COc2cccnc2[N+](=O)[O-])c(C)n1Cc1cccs1 | -2% | ? | 2% | -38% | 24µM*
CCC(=O)N1CCc2cc(CNS(=O)(=O)c3ccc(Cl)s3)ccc21 | / | / | / | / | -16%
C#CCn1c(=NC(=O)c2ccc3c(c2)OCCO3)sc2cc(OC)c(OC)cc21 | / | / | / | / | -1%
O=C(Nc1ccc(F)cc1)Nc1ccccc1C(=O)NCCN1CCNC1=O | -6% | 0% | 1% | / | 17µM*
O=C(CCC(=O)OCC(=O)c1ccc(Cl)cc1)NC1CCCCC1 | -1% | -1% | 2% | -2% | -16%
Cc1ccc(Nc2nc(-c3sc(NC(=O)c4cccc(Cl)c4)nc3C)cs2)cc1 | -5% | -2% | 3% | -11% | 9.5µM*
Cc1ccc(S(=O)(=O)NC(CC(C)C)C(=O)NCC(c2ccco2)N2CCCCC2)cc1 (centres undefined) | 0% | ? | 1% | / | 19µM*
CC(C)(C)COS(=O)OCC(C)(C)C | / | / | / | -22%[9.22 µM] | /
